The text below walks through data of PubChem BioAssay AID1347417 (National Center for Advancing Translational Sciences (NCATS), 2020).

Hit rate of the full screen: of about 120,000 compounds, about 5,300 (4.4%) were called active. Entries that show only a call come without a potency. Inconclusive results (about 22%) are left out. This is one part of a sample in which actives are shown more often than they occur. Values without a mark were called inactive. Calls come from the whole dose curve; as a rule, active = well fitted inhibition curve with a large enough effect; inconclusive = small, poorly fitted or top-dose-only effect; inactive = no such curve, though single readings can be large or run the other way.
Potency is the fitted concentration of half-maximal effect.

The test can be described thus: qHTS Primary assay for Inhibitors of Plasmodium falciparum Dd2 growth in vitro. Note: nearly all actives have a fitted effect of over 65% in size. The settings on record: P. falciparum Dd2 growth, SYBR Green, 72 h; series mostly up to 28.9 µM. The gist of the method: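 Readout: SYBR Green fluorescence, 485 nm excitation, 535 nm emission, after ~16 h lysis at 37C. Before that, Dd2-infected red cells (2.5% hematocrit) grew 72 h with compound, 29 uM top final concentration.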
For orientation: Quantitative high-throughput screening tests each substance at several concentrations.
With `CCNC(=O)N[C@H]1C[C@@H](Cc2cc(CC(C)C)on2)C1(C)C`, the Potency entry is “inactive”. For the molecule `CN1c2cc(C(=O)NCc3ccccc3Br)ccc2C(=O)N2CCCCC21` (stereo not given), the Potency is 7.08 µM (active).

Regarding `C=CCNC(=O)CCc1c(CC)nn(-c2ccccc2)c1Oc1ccccc1OC`, the Potency result is “inactive”. For `COc1ccccc1-c1cc([C@H]2CN3CC[C@H]2C[C@@H]3CNCc2cccc(C#N)c2)n(C)n1`, the Potency entry is “inactive”.

On to `CN(C)C[C@@H]1CN(S(C)(=O)=O)C[C@H]1NC(=O)c1ccc2ncccc2c1`, for which the Potency entry was “inactive”.

As to `O=C(Nc1ccccc1Cl)N1CCc2nc3cc[nH]n3c(=O)c2C1`, the activity, negative = inhibition is -0.962% [at 5.79 µM]. `COc1ccc(N2C(=O)CSC23CCN(C(=O)c2ccc(C)cc2)CC3)cc1`: the Potency result was “inactive”. As to `CNC(=O)CCC[C@H]1NC[C@@H]2CCCN3CCC[C@H]1[C@H]23`, the Potency entry was “inactive”. Regarding `COc1ccc(-c2cc(N3CCCC(NC(=O)c4ccsc4)C3)n[nH]2)cc1` (stereo not given), the Potency entry was “inactive”. Same read-out and setting: the value for `CC(C)Cc1ccc(S(=O)(=O)N2CCCC2c2nncn2Cc2ccncc2)cc1` (stereo not given) was “inactive”. Turning to `CCNC(=O)N1CCCC1c1noc(CCC(=O)NCCc2nc3ccccc3[nH]2)n1` (stereo not given), the Potency entry is “inactive”.

For the molecule `O=C1CCNCCCOCCN1`, the Potency entry is “inactive”. The same measure, in the same setting: the entry for `Cc1nc(-c2ccc(C(F)(F)F)cc2)cc([C@H]2CN3CC[C@H]2C[C@@H]3CNC(=O)C2CCC2)n1` is “inactive”. For the molecule `CCc1nc2c(c(-c3ccc(Cl)cc3)n1)CN(CCC(C)C)CC2`, the Potency is 7.94 µM (active). Consider `COc1cc2c(cc1Oc1cccc(N(C)C)c1)NC(=O)C21CCN(Cc2ccccn2)CC1`, for which the Potency result is “inactive”. For `COc1ccc(-c2cc([C@H]3CN4CC[C@H]3C[C@@H]4CNC(=O)C3CC3)n(C)n2)cc1OC`, the Potency entry was “inactive”. The same measure, in the same setting: the figure for `CC(C)OCC(=O)N1CCN(c2nc(-c3ccccc3)nc3c2CCC3)CC1` is 12.6 µM (active). On the same count and under the same terms, the value for `O=C1[C@@H]2C[C@@H](O)CN2C2(CN(Cc3ccc(OC(F)(F)F)cc3)C2)C(=O)N1Cc1ccccc1Cl` was “inactive”. On to `COc1ccc(-c2cc(-c3ccccc3)nc3c2COc2ccc(Cl)cc2-3)cc1`, for which the Potency result is “inactive”.

As for `COc1cc(-c2ccnc3nc(C4CC4)nn23)cc(OC)c1OC`, the Potency result was “inactive”. On the same count and under the same terms, the entry for `CN1CC2(CCN(C(=O)c3cccn3C)CC2)CC1C(=O)N1CCOCC1` (stereo not given) is “inactive”; for `COCc1nncn1C1CCN(C(=O)c2ccccc2OC(F)(F)F)CC1` it is 10 µM (active); for `CCC(CC)C(=O)N[C@@H](Cn1cc(-c2ccccc2F)c(=O)[nH]c1=O)C(=O)O` it is “inactive”. `C[C@@]1(O)CCN(Cc2cc(=O)n3[nH]cnc3n2)C[C@@H]1O`: the Potency result was “inactive”.

For the molecule `Cc1ccccc1CNC(=O)c1ccc2c(c1)N(C)C1CCCCN1C2=O` (stereo not given), the Potency was 4.47 µM (active). On the same count and under the same terms, the entry for `CNc1ccc(OC2CCN(C(=O)NCCc3ccccc3)CC2)nc1` is “inactive”. Same read-out and setting: the value for `Cc1ccc(CNC(=O)c2ccc3c(c2)N(C)C2CCCCN2C3=O)cc1C` (stereo not given) was “inactive”. Regarding `CN1CCCCCCN(C(=O)C2CCOCC2)[C@H]2CCC[C@H]2C1=O`, the Potency entry was “inactive”. `Oc1ccccc1CNC1(Cc2cc(CN3CCOCC3)on2)COC1`: the activity, negative = inhibition is 14% [at 44.1 µM]. Consider `CC1CCC2(CC1)OCC(C(=O)NCc1ccc3c(c1)OCO3)N2C(=O)c1ccccc1F` (stereo not given), for which the Potency result is “inactive”. For `Cc1nc2c(c(-c3ccc(O)cc3)n1)CN(C(=O)c1ccccc1C)CCC2`, the Potency entry was “inactive”. Still for that read-out and setting: the entry for `CCc1ccccc1NC(=O)c1cnn(-c2ccc(F)cc2)c1C1CCNCC1` is “inactive”; for `CC(C)c1nc(C2Cc3ccccc3N2S(=O)(=O)c2cn(C)cn2)no1` (stereo not given) it is “inactive”. On the same count and under the same terms, the entry for `Cc1nn(CC(=O)O)c(=O)c2nc(C(C)C)sc12` is “inactive”.

`Cc1cccc(CN2CCCN(Cc3ccncc3)C(c3ccccc3)CC(=O)NCC2)c1` (stereo not given): the Potency was 1.26 µM (active).

On to `COc1ccc(NC(=O)Cn2c(=O)n(-c3ccccc3)c(=O)c3c2cc(C)n3C)cc1`, for which the Potency result is “inactive”. Still for that read-out and setting: the entry for `CCc1nc2ccc(C(=O)N3CCN(c4cccc(Cl)c4)CC3)cc2nc1CC` is “inactive”; for `N#Cc1ccc(S(=O)(=O)NC2CCc3nn(CC4CC4)c(=O)n3CC2)cc1` (stereo not given) it is “inactive”; for `Cc1ccccc1N(C)C1CN(Cc2cccc3ccccc23)C1` it is 10 µM (active). The same measure, in the same setting: the entry for `Cc1ccc(C(=O)N2CCC(CCC(=O)NC3CCCCC3)CC2)cc1` is “inactive”; for `Cc1ccc(NC(=O)N2CCc3[nH]c4ccc(F)cc4c3C2)cc1C` it is “inactive”. On to `Clc1ccc(CN2CCC3(CC2)CC(c2ccccc2)=NO3)cc1`, for which the Potency result was “inactive”.

As for `COc1ccc(N2CCN(C(=O)COc3ccc(NC(C)=O)cn3)CC2)cc1`, the Potency result is “inactive”. Still for that read-out and setting: the value for `CC(C)(C)OC(=O)N1CCC(c2c(C(=O)Nc3ccc4c(c3)OCO4)cnn2-c2ccccc2)CC1` was 5.01 µM (active); that for `CSc1ccccc1NC(=O)CCS(=O)(=O)c1nc(-c2cccs2)cc(C(F)(F)F)n1` was “inactive”; that for `O=C(NCCN1CCCCC1)C1Cn2cccc2C(=O)N1Cc1ccccc1` (stereo not given) was “inactive”. For the molecule `O=[S+]1([O-])NCC2(CCCN(Cc3ccncc3)C2)Oc2ncccc21` (stereo not given), the Potency result is “inactive”. Same read-out and setting: the figure for `COc1ccc(-c2cc(N3CCC(NC(=O)c4ccoc4)CC3)n[nH]2)cc1` is 0.794 µM (active); for `O=C(NCCc1ccccn1)C1CCCN(c2nc(-c3ccccc3)nc3c2CCC3)C1` (stereo not given) it is “inactive”; for `CC1=Nc2cc(C(=O)NCc3ccc(C)cc3)ccc2Sc2ccc(Cl)cc21` it is “inactive”. The same measure, in the same setting: the value for `Cc1noc(C)c1[S+](=O)([O-])N1CCCCC12Cc1ccccc1NC2=O` (stereo not given) was “inactive”.

`COc1ccccc1C(=O)N1CCCN(CCc2ccccc2)c2ccccc21`: the Potency was 11.2 µM (active). The same measure, in the same setting: the value for `COc1ccc(C(=O)N2[C@@H]3CC[C@H]2CC(NC(=O)c2ccncc2)C3)cc1OC` (stereo not given in full) was “inactive”. On the same count and under the same terms, the value for `CC(=O)N(C1CC1)C1CCOC2(CCN(C(=O)CCc3ccccc3)CC2)C1` (stereo not given) was “inactive”. As for `O=C(c1cc(F)ccc1F)N1CCC2(CC1)CC(N(Cc1ccccc1)C1CC1)CCO2` (stereo not given), the Potency result is “inactive”. For the molecule `O=C(c1ccco1)N1CCC2(CC1)CC(N(Cc1ccccc1)C1CC1)CCO2` (stereo not given), the Potency is 4.47 µM (active). Still for that read-out and setting: the value for `CCN1CC2(CCN(C(=O)c3cc4c(cc3OC)CCC4)CC2)OC1=O` was “inactive”; that for `O=Cc1cccc(-c2cc(F)cc(F)c2)c1` was “inactive”; that for `CC(=O)c1ccc(NC(=O)c2nc3nc(C)cc(C(F)F)n3n2)cc1` was “inactive”. For the molecule `CCc1nc2nc(C)cc(Nc3ccc(F)c(Cl)c3)n2n1`, the Potency was 3.55 µM (active). Same read-out and setting: the value for `Cc1ccc(S(=O)(=O)NCc2nc3nc(C)cc(C)n3n2)cc1` was “inactive”. For `COCCN1C(=O)c2ccccc2C(C(=O)NC2CCCCCC2)C12CCCCC2` (stereo not given), the Potency entry was “inactive”. `COc1cc(OC)c(NC(=O)Cn2ccn3nc(-c4ccccc4)c(CO)c3c2=O)cc1Cl`: the Potency result was “inactive”. On the same count and under the same terms, the entry for `Cc1cc(N2CCN(c3cccc(C(F)(F)F)c3)CC2)n2nc(-c3ccccc3)nc2n1` is “inactive”. Consider `CC(C)(C)C(=O)N1CC[C@@H](CC(=O)O)[C@@H](CCN2CCN(c3cccc(C(F)(F)F)c3)CC2)C1`, for which the Potency entry is “inactive”. On the same count and under the same terms, the figure for `CCNc1ncc(CN2CCN(c3cccc(C(F)(F)F)c3)CC2)cn1` is 11.2 µM (active); for `N#Cc1ccc(OCC2CN(Cc3c[nH]c4ccccc34)C(=O)c3c(ccnc3-c3ccc(OCC(=O)O)cc3)O2)cc1` (stereo not given) it is “inactive”; for `COc1ccccc1OC1(C(=O)O)CCN(C(=O)CC2CC2)CC1` it is “inactive”.

Regarding `CN(C)c1ccc(C(=O)N[C@H]2C[C@H]3C(=O)NC[C@@H](CCC(=O)N4CCCCC4)N3C2)cc1`, the Potency entry is “inactive”.

On to `Cn1nc2c(c1NC(=O)Cn1nc3c(cc1=O)CCCC3)CSC2`, for which the Potency result is “inactive”. Still for that read-out and setting: the figure for `O=C(CCc1ccccc1)Nc1ccc([C@@H](O)[C@H]2COCC(=O)N2Cc2ccccc2F)cc1` is 11.2 µM (active). On the same count and under the same terms, the entry for `CCN1C(=O)COC[C@@H]1C(O)c1ccc(NC(=O)Cc2ccc(OC)cc2)cc1` (stereo not given in full) is “inactive”; for `CCOCCN1C(=O)COC[C@@H]1[C@H](O)c1ccc(NC(=O)c2cnccn2)cc1` it is “inactive”; for `Cc1ccc(C(=O)Nc2ccc(C(O)[C@H]3COCC(=O)N3Cc3ccccc3F)cc2)cc1` (stereo not given in full) it is “inactive”. As for `O=C(Nc1ccc([C@@H](O)[C@H]2COCC(=O)N2CCCc2ccccc2)cc1)C1CC1`, the Potency result is “inactive”. For `COCC(=O)Nc1ccc([C@@H](O)[C@H]2COCC(=O)N2Cc2ccc(C(F)(F)F)cc2)cc1`, the Potency is 12.6 µM (active). In the case of `Cc1ccc(Cl)cc1NC(=O)CN1C(=O)NC2(CCC(C)CC2)C1=O` (stereo not given), the Potency result is “inactive”. On to `Cc1ccc(CN2CCCOCCNC(=O)CC2)o1`, for which the Potency result is “inactive”. With `CCn1cc(CN2CC[C@H]3C(=O)NCCCCCCN(Cc4ccncc4)[C@@H]3C2)c(C)n1`, the Potency entry was “inactive”. Consider `O=C(NCc1ccccc1)N1CCN2C(=O)NC[C@H]2C1`, for which the Potency entry is “inactive”. Take `O=C(NC1CCCCCC1)c1ccc2c(c1)CC(=O)N2Cc1cccc(F)c1`: the Potency result was “inactive”. On the same count and under the same terms, the value for `CCOc1ccc(CNC(=O)c2ccc3nc(CC)c(CC)nc3c2)cc1OC` was “inactive”; that for `CCOc1ccc(OCC)c(Nc2nc3ccccc3n3nnnc23)c1` was “inactive”; that for `CCOc1ccc(CNC(=O)c2cccc(Nc3nc4ccccc4n4nnnc34)c2)cc1OC` was 11.2 µM (active). For `CC(=O)NCC1Cn2cccc2CN1Cc1ccccc1` (stereo not given), the Potency result is “inactive”.

For `O=C(c1cccc(-n2cnnc2)c1)N(Cc1ccsc1)CC1CCCO1` (stereo not given), the Potency entry is “inactive”. On to `CC(C)c1ccc(C2CC(=O)N3CN(C4CCCCC4)CSC3=C2C#N)cc1` (stereo not given), for which the Potency is 11.2 µM (active).

Turning to `CCn1nccc1C(=O)N1CCCC(c2nc(-c3cccnc3)no2)CCNC(=O)CC1` (stereo not given), the Potency entry was “inactive”. The same measure, in the same setting: the value for `O=C(c1cc(F)ccc1F)N1CCCCCC1c1nnc(-c2ccccc2)o1` (stereo not given) was “inactive”; that for `Cc1cc(CN(C)C(=O)c2cc(COc3ccc(F)cc3F)on2)on1` was “inactive”; that for `CCCNc1cc(N2CCC(CCC(=O)Nc3ccc(C)cc3)CC2)ncn1` was 12.6 µM (active). Same read-out and setting: the value for `CCNc1cc(N2CCC(CCC(=O)N3CCc4ccccc4C3)CC2)ncn1` was “inactive”; that for `CCCNC(=O)CCC1CCN(C(=O)c2ccc(C)cc2)CC1` was “inactive”. Same read-out and setting: the value for `CCOc1ccccc1C(=O)N[C@@H]1CN(c2ncccn2)C[C@H]1CO` was “inactive”; that for `CC(=O)N1CCC(C(=O)NCC(=O)N2CCCCCCNC(=O)CC2c2ccccc2)CC1` (stereo not given) was “inactive”.
